High-throughput results from PubChem BioAssay.
An excerpt weighted towards active compounds, which were near 0.9% of everything screened.
Texas Red fluor: qHTS Assay for Spectroscopic Profiling in Texas Red Spectral Region. Compound fluorescence, Texas Red channel, 547/618 nm; active compounds read high. max dye-equivalent concentration, M. actives 0.06% (n = 59,000); in the data active means max dye-equivalent concentration above about 10 nM; inconclusive means between about 1.1 nM and that limit
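Spectral interference profiling: each compound concentration's relative fluorescence, read with a 547 nm excitation and 618 nm emission filter pair, was normalized to a per-plate Texas Red standard curve.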
Fluorescein autfl: qHTS Assay for Spectroscopic Profiling in Fluorescein Spectral Region | Compound autofluorescence, 480/540 nm, fluorescein-equivalent; active compounds read high | max fluorescein-equivalent concentration, M | actives 0.91% (n = 59,000); in the data active means max fluorescein-equivalent concentration above about 10 nM; inconclusive means between about 1.1 nM and that limit
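First, buffer (100 mM Tris, pH 8.0) dispensed; second, compounds and fluorescein standards pinned in; third, 15 min room-temperature incubation; finally, imaging at ex 480 nm/em 540 nm. Fluorescence normalized against the six-point fluorescein curve.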
Resorufin autofl: qHTS Assay for Spectroscopic Profiling in Resorufin Spectral Region; max dye-equivalent concentration, M; actives 0.04% (n = 59,000); Compound fluorescence, resorufin region 547/598 nm, buffer; active compounds read high
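Intrinsic fluorescence profiled in the resorufin window (ex 547 nm, em 598 nm) after 15 min at room temperature in pH 8.0 Tris buffer (100 mM); responses normalized against a six-point resorufin standard series as dye-equivalent concentration.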
A647 autofl: qHTS Assay for Spectroscopic Profiling in A647 Spectral Region | Compound fluorescence, A647 channel (570/671 nm), Tris buffer | max dye-equivalent concentration, M | 59,000 tested, under 10 active | AID 592, 2007;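 further: values scaled relative to a standard on each plate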
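Tris 100 mM pH 8.0; cpd + A647 stds pin-transferred; 15 min RT; CCD imager, ex 570/em 671. Output = A647-equivalent conc. per cpd conc.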
Rhodamine fluor: qHTS Assay for Spectroscopic Profiling in Rhodamine Spectral Region; Rhodamine-region fluorescence, 547/598 nm, Tris buffer; active compounds read high; max dye-equivalent concentration, M; actives 0.05% (n = 59,000); in the data active means max dye-equivalent concentration above about 11 nM; inconclusive means between about 1.1 nM and that limit
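A six-point rhodamine series on each plate calibrates the signal. Compounds sit in 100 mM Tris (pH 8.0) for 15 min at ambient temperature before imaging through 547 nm/598 nm filters.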
A488 autofl: qHTS Assay for Spectroscopic Profiling in A488 Spectral Region; max dye equivalency, M; actives 0.1% (n = 59,000); compound autofluorescence, A488 spectral region, dye equivalency; Compound Type: qHTS ECL - MLSMR
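Compound autofluorescence was read in 100 mM Tris pH 8.0 after 15 min at room temperature, ex 480 nm/em 540 nm. Intensities were converted to A488 dye-equivalent concentration using an on-plate six-point A488 standard curve.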
* marks the source's active call; other numbers are inactive results; i = inactive; ? = inconclusive; ! = repeats disagree. Unless noted, how the calls were made is not given here.

SMILES	Texas Red fluor	Fluorescein autfl	Resorufin autofl	A647 autofl	Rhodamine fluor	A488 autofl
CCOC(=O)[C@H](CCc1ccccc1)N[C@@H](C)C(=O)N1[C@H](C(=O)O)C[C@H]2CCC[C@@H]21	i	1e-08M*	i	2.6e-08	i	i
N.N.N.N.N.N.N.N.N.N.N.N.N.N.O.O.[Ru].[Ru].[Ru]	?	i	i	4.4e-09	i	i
COC(=O)c1ccc2c(c1)SC1=C(CCCC1=O)N2	2.1e-08M*	5.3e-08M*	1.9e-08M*	6.8e-08	2e-08M*	?
CCCCNC(=O)C(C#N)c1nc2ccccc2nc1N1CCN(Cc2ccc3c(c2)OCO3)CC1 (stereo not given)	i	?	i	1e-09	i	i
c1ccc(Cn2nnc3c(NCCN4CCOCC4)ncnc32)cc1	i	i	i	1.8e-08	i	i
CN(C)c1ccc(/C=C/C(O)=C2/C(=O)N(C)C3(C)CC2c2ccccc2O3)cc1 (stereo not given)	i	1.6e-08M*	i	1e-09	i	i
COc1ccc(C2C=C(c3ccc(C)cc3)Nc3ncnn32)cc1 (stereo not given)	i	1.1e-08M*	i	1.8e-09	i	i
CCC1=C/C(=C/N(C)c2ccccc2)C(=O)S1	i	1.5e-08M*	i	5.2e-08	i	i
c1ccc(CCNc2ncnc3c2nnn3Cc2ccccc2)cc1	i	1.2e-08M*	i	2.6e-09	i	i
OC[C@@H]1O[C@@H](n2cnc3c(NCCc4ccccc4)ncnc32)[C@@H](O)[C@H]1O	i	i	i	1.4e-08	i	i
COc1cccc(-c2ccc3ncnc(Nc4ccccc4)c3c2)c1	i	i	i	1e-09	i	i
Cc1nc(NCCCn2ccnc2)c2ccccc2n1	i	?	i	8.4e-09	i	i
CCOC(=O)C1CCN(c2nc3ccccc3nc2C(C#N)C(=O)OC(C)COC)CC1 (stereo not given)	i	?	i	1.5e-09	i	i
CCOC(=O)Nc1ccc(NCc2ccc(F)cc2)nc1N	i	1.6e-08M*	i	3.1e-08	i	i
O=C(O)CCNc1ncnc2nc[nH]c12	i	i	i	6.5e-09	i	i
Fc1ccc(Br)cc1C1C=C(c2ccc(Br)s2)Nc2ncnn21 (stereo not given)	i	?	i	3.4e-09	i	i
CCOC(=O)SC1=N/C(=C\c2ccc(N(C)C)cc2)C(=O)S1	i	1e-08M*	i	1e-09	i	i
Cc1sc2nc(CSc3nc4ccccc4c(=O)n3CCCN3CCOCC3)[nH]c(=O)c2c1C	i	3.4e-08M*	i	1e-09	i	?
CCN(CC)c1ccc2c(c1)C(=O)N(C)C2=O	?	1.1e-08M*	i	1e-08	i	i
COc1c2ccoc2cc2oc(=O)ccc12	i	i	i	4e-09	i	i
CCN(CC)c1ccc(C=N/C(C#N)=C(\N)C#N)cc1	?	5e-07M*	i	2.2e-08	?	2.6e-08M*
COc1ccc(S(=O)(=O)C(C#N)c2nc3ccccc3nc2N2CCCCC2)cc1 (stereo not given)	i	?	i	5.4e-09	i	i
CN(C)c1ccc(/C=N/n2ncc3ccccc32)cc1	i	i	i	1e-09	i	i
CC1CCc2cccc3c2N1c1cc(C#N)c(C#N)cc1O3 (stereo not given)	?	6.3e-08M*	i	5e-09	i	?
CC1(C)[C@@H](O)CC[C@@]2(C)[C@H]1CC[C@]1(C)[C@H]2C(=O)C=C2[C@@H]3C[C@@](C)(C(=O)O)CC[C@]3(C)CC[C@@]21C	i	?	i	3e-08	i	i
CN(C)c1ccc(-c2nnc(-c3ccc(S(=O)(=O)C(F)F)cc3)o2)cc1	i	2e-08M*	i	2.5e-08	i	i
Cc1cc(Cc2cc(C)c(N)cc2N)c(N)cc1N	i	?	i	4.8e-08	i	i
